Whole data set: some 33,000 sequences, median “E-score (-0.5 to 0.5)” near -0.04, cut for the highest 2% near 0.36. The full list was thinned out, with the highest values kept by preference.
What follows are sequences tested against T1, Hmlalpha2 (UniProt P0CY09) (assay: PBM E-score (8-mer binding enrichment) (E-score (-0.5 to 0.5)); higher = stronger / more preferred TF binding). Details: protein concentration: 200 nM; construct: GST-full length.
T1 sequence: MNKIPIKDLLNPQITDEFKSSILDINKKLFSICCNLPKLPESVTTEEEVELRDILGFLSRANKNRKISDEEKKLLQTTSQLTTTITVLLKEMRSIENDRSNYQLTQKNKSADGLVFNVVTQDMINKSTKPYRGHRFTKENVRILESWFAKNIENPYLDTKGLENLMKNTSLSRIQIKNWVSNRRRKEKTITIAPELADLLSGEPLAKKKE
Description: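 Universal 'all 10-mer' protein binding microarrays (Agilent AMADID 015681) probed with GST-tagged S. cerevisiae TFs (full-length or DBD) made by in vitro transcription/translation (PURExpress), about 100-200 nM. Bound TF was detected with fluorescent anti-GST. Each ungapped 8-mer (which stands for itself and its reverse complement) is scored by the PBM enrichment score (E-score), a modified Wilcoxon-Mann-Whitney statistic from -0.5 to +0.5, computed with the Universal PBM Analysis Suite. Scale: above 0.35 generally sequence-specific binding.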

Point of comparison: CGTAATTC, “PBM E-score” value 0.321. Against it:
- CTTGCTTC — lower, 0.0506
- GTCATCGA — lower, -0.0402
- CTTTACGA — lower, 0.185
- AATTACGT — higher, 0.382
- CATTACGC — the same, 0.321
- AATTACGG — lower, -0.0144
- AATTACGA — higher, 0.338
- GATTACGC — higher, 0.345
- CTTTACGC — higher, 0.42
- AATTACGC — higher, 0.431
- ATTTACGC — higher, 0.347
- AATAACTG — lower, 0.0798
- CCACTAGC — lower, -0.111
- AATACCCT — lower, -0.0975
- TCATTCCA — lower, -0.147
- GGTAATTA — lower, 0.25
- CGTAATTA — higher, 0.389
- AGTAATCA — lower, 0.199
- CGTAATCC — lower, 0.309
- CGTAATCA — higher, 0.367
- ACTGCTTG — lower, -0.00682
- AACGAAGT — lower, 0.0804
- ACAGCAGC — lower, 0.0712
- CACGCGTC — lower, 0.174
- TACGCGTA — higher, 0.409
- TACGCGGA — lower, 0.312
- CACGCGTA — lower, 0.277
- TACGCGCA — lower, 0.252
- GACGCGTA — higher, 0.383
- AACGCGTG — higher, 0.336
- AACGCGTA — higher, 0.359
- CACGCGTG — higher, 0.374
- CCCCCGTA — lower, -0.247
- AATGGAGT — lower, -0.0239
- AACTCTAA — lower, 0.0318
- CCTTGATC — lower, -0.0105
- CCTGTACA — lower, 0.304
- GATGTACA — higher, 0.379
- AATGTACA — higher, 0.366
- CATGTACA — higher, 0.458
- TCAGTACA — lower, 0.227
- GGTGTACA — lower, 0.211
- GATGTACC — lower, 0.135
- AATGTACC — lower, 0.166
- TCTGTACA — lower, 0.258
- AATGTACT — lower, 0.186
- CATGTACC — lower, 0.287
- TATGTACA — higher, 0.429
- GCTTTGAC — lower, 0.074
- GCGCACAC — lower, -0.189
- GTCAAGAC — lower, -0.135
- ATCACTGG — lower, -0.0104
- TATCTGGA — lower, -0.16
- GGTCCCTA — lower, -0.0695
- CCTGAATC — lower, -0.0621
- CCTGTACG — lower, 0.0613
- CATGTACG — higher, 0.372
- AATGTACG — lower, 0.108
- CGGTAGAA — lower, -0.175
- CTAATGTA — lower, 0.262
- GTCATGCA — lower, 0.133
- ATCATGTC — higher, 0.351
- CTCATGTC — lower, 0.295
- CTCATGGA — lower, -0.142
- ATCATGTG — lower, 0.209
- ATCATGTA — higher, 0.472
- GTCATGTA — higher, 0.442
- GTCATGGA — lower, -0.188
- GTAATGTA — higher, 0.413
- ATAATGTA — lower, 0.273
- CTCATGTA — higher, 0.454
- CGCATTAC — lower, 0.214
- ATGCGTTC — lower, 0.122
- CGAGGCAA — lower, 0.126
- AACCTCTC — lower, -0.275
- TACAACAA — higher, 0.343
- GCCCCTCC — lower, -0.277
- TCGCCTCA — lower, -0.118
- TACACAGA — higher, 0.424
- GACACAGA — lower, -0.00939
- TATACACA — higher, 0.437
- GATACACA — lower, 0.214
- CACACAGA — lower, 0.221
- TATACAGA — lower, 0.251
- CATACACA — higher, 0.336
- GATATACA — higher, 0.339
- AATATACA — higher, 0.34
- CATACACC — lower, -0.076
- TATATACA — higher, 0.389
- CATACACG — higher, 0.398
- CTAAGATC — lower, -0.0578
- GGTGAGTA — lower, 0.135
- AAAGCGAA — lower, -0.132
- GCCATCTA — lower, -0.19
- ACTCCACA — lower, 0.0494
- GACGGTCA — lower, -0.196
- ATAGACTG — lower, -0.0652
- TACACAAA — higher, 0.431
- CACACACA — lower, 0.228
- CACACACG — lower, 0.279
- GACACAAA — lower, 0.14
- CACACAAA — lower, 0.126
- TACACACA — higher, 0.43
- ACAGATGC — lower, -0.0548
- ACTCCCAC — lower, -0.352
- GGCGGGAC — lower, -0.194
- TAACGCCA — lower, 0.0809
- ATCTTGTG — lower, -0.0105
- AGCTTGTC — lower, 0.133
- AGCTTGTG — lower, 0.11
- ACCTTGTA — higher, 0.402
- GTCTTGTA — lower, 0.306
- CCCTTGTA — higher, 0.328
- GCCTTGTA — higher, 0.33
- AGCTTGTA — higher, 0.379
- ATCTTGTA — higher, 0.383
- CGGTCCCC — lower, -0.347
- AACGATCT — lower, -0.0798
- ACCAAAGG — lower, -0.219
- AGCACCCA — lower, -0.176
- CGGGTAAA — lower, 0.234
- GGTACACA — lower, 0.246
- TGTACAAA — higher, 0.422
- CGTACACA — higher, 0.347
- AGTACACT — lower, 0.074
- GGTACAAA — lower, 0.138
- TGTACACA — higher, 0.418
- AGTACAAA — lower, 0.161
- CGTACACG — higher, 0.354
- AGTACACC — lower, 0.115
- AGTACACG — higher, 0.437
- AGTACAGG — lower, 0.134
- AGTACACA — higher, 0.387
- ACACCGCG — lower, 0.15
- GCGACTCA — lower, -0.134
- ATGCGAGG — lower, -0.117
- GAACGATC — lower, -0.0263
- AGAGTGCC — lower, -0.257
- CGTACCTA — lower, -0.0874
- ACGGCCCC — lower, -0.437
- GAGTTAAC — lower, 0.234
- CTGTTAAC — lower, 0.304
- ATGTTAGC — higher, 0.342
- CTGTTAAA — lower, 0.258
- AAGTTAAC — lower, 0.303
- ATGTTAAC — higher, 0.448
- TTGTTAAA — higher, 0.359
- GTGTTAAC — higher, 0.462
- GTGTTAAA — higher, 0.462
- CCCTTAAC — lower, -0.0469
- ATACTATC — lower, 0.0717
- ATTTGCGA — lower, 0.0385
- AAGTTTCC — lower, 0.0351
- ATGCTGTG — lower, 0.238
- CGGGTCCA — lower, -0.262
- AAGCGTCT — lower, -0.232
- ATGTTTGC — lower, 0.166
- ATGTTTAC — higher, 0.433
- ATGTTTAG — higher, 0.33
- CTGTTTCC — lower, -0.11
- CCGTTTAC — lower, 0.259
- CTGTTTAC — higher, 0.371
- AGGAGATG — lower, -0.157
- AGGAAAAA — lower, 0.00347
- GTATTATA — lower, 0.318
- CCTATGAA — lower, -0.065
- ACTATGTG — lower, 0.108
- GCTATGCA — lower, -0.0142
- AATATGTA — higher, 0.386
- GCTATGTA — higher, 0.426
- CATATGTA — higher, 0.356
- CCTATGTA — higher, 0.433
- AATATGTC — lower, 0.167
- CCTATGTC — lower, 0.0957
- ACTATGTA — higher, 0.444
- GATATGTA — higher, 0.345
- ACTATGTC — lower, 0.165
- CTTCATTC — lower, -0.149
- AAGATCAC — lower, -5e-05
- CACAGGTC — lower, -0.101
- GAATACCC — lower, -0.19
- TGACCAAA — lower, -0.0837
- CCAGTAGG — lower, -0.239
- GTGAAGCA — lower, -0.113
- CTGGAAAG — lower, -0.217
- AAACCTTT — lower, -0.111
- AGGTATGG — lower, -0.317
- ACGCTTGC — lower, -0.0163
- TTACCCAA — lower, 0.02
- GTGTAATA — higher, 0.456
- AAGTAATA — lower, 0.24
- CTGTAATA — lower, 0.286
- ATGTAACG — higher, 0.362
- CTGTAATC — lower, 0.243
- ATGTAATC — higher, 0.478
- ATGTAATG — higher, 0.479
- ATGTAATA — higher, 0.48
- ATGTAACC — lower, 0.304
- CAGTAATG — lower, 0.167
- GGGTAATA — lower, 0.193
- CGGTAATA — lower, -0.00682
- GGAGTGTA — lower, 0.18
- CATGAGGC — lower, -0.166
- TACTGTCA — lower, -0.0966
- CAGCAGCG — lower, 0.0849
- GGGGATAA — lower, -0.178
- CCAGGACG — lower, 0.0263
- GGGCCAAA — lower, -0.124
- GGGCACTA — lower, -0.105
- ACACGCCC — higher, 0.371
- AGACGCCT — lower, -0.0767
- ACACGCCG — lower, 0.274
- ACACGCCT — higher, 0.374
- ACACGCCA — lower, 0.311
- GCACGCCC — lower, -0.0771
- ATCCTGCA — lower, -0.0119
- CTATTGCA — lower, 0.117
- CCGGTTTA — lower, 0.0123

— the supplement of paper PMC3334620
